CIT2 TOR yeast: alters CIT2-GFP fluorescence in TOR pathway yeast screen | GFP response vs DMSO, % at 10 µM | 0.065% of 320,000 active | S. cerevisiae CIT2-GFP strain, flow cytometry, 3 h; 100 means same as DMSO wells;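 active = GFP response relative to DMSO above a set limit, near the screen mean plus 3 SD, cut at about 150% in these data; inconclusive = Fewer than 70 cells measured for a yeast strain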;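 also: ratio of well median GFP fluorescence to mean of DMSO wells on the plate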
MEP2-GFP yeast: yeast TOR pathway MEP2-GFP modulation; S. cerevisiae MEP2-GFP strain, flow cytometry GFP, 3 h; 100% = DMSO control level; GFP response vs DMSO, % at 10 µM; 0.51% of 330,000 active; AID 2016;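 active = GFP response versus DMSO above a set limit, roughly screen mean plus 3 SD, cut at about 180% in these data; inconclusive = fewer than 70 cells counted for a yeast strain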;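 also: median GFP fluorescence of the barcode-gated MEP2-GFP cells per well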
AGP1-GFP MLPCN: yeast TOR pathway AGP1-GFP modulation; S. cerevisiae AGP1-GFP multiplex flow cytometry, 3 h; GFP as percent of DMSO wells; GFP response vs DMSO, % at 10 µM; 0.02% of 320,000 active; AID 2066;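 active = GFP response relative to DMSO above a set limit, near screen average plus 3 SD, cut at about 150% in these data; inconclusive = fewer than 70 cells counted for the yeast strain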;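 also: median GFP channel fluorescence of the gated AGP1 strain per well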
LAP4-GFP MLPCN: modulators of TOR pathway LAP4-GFP in S. cerevisiae. S. cerevisiae LAP4-GFP multiplex, flow cytometry GFP, 3 h; median GFP as percent of DMSO wells. 0.34% of 320,000 active. GFP response vs DMSO, % at 10 µM;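 active = GFP response vs DMSO above a set limit, about the screen mean plus 3 SD, cut at about 150% in these data; inconclusive = under 70 cell events counted for the yeast strain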
Efflux pump mplx: antifungal efflux pump inhibition, Nile Red retention. S. cerevisiae Candida pump triplex. inhibition, % at 10 µM. 0.44% of 330,000 active;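 active = plate passing quality check with inhibition over a set limit, or well fluorescence over plate mean plus 4 SD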;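 also: Nile Red retained in pooled yeast measured as flow cytometry median fluorescence; 0% = buffer negative control and 100% = Enniatin B positive control; higher means more Nile Red kept so more efflux inhibition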
RPL19A TOR yeast: alters RPL19A-GFP fluorescence in TOR pathway yeast screen | S. cerevisiae RPL19A-GFP strain, flow cytometry, 3 h; hits give low values | percent response vs DMSO, % at 10 µM | 0.3% of 330,000 active;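 active = percent response vs DMSO below 50%; inconclusive = fewer than 70 events counted for the yeast strain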;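 also: median channel GFP fluorescence of the barcoded RPL19A-GFP strain; ratio of sample median GFP to plate DMSO average so 100% = DMSO; lower means less RPL19A-GFP as with rapamycin TOR inhibition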
* = called active by the depositor; u = inconclusive; x = not tested or not shown; [ ] = remark or other dose. Most compounds without a hit are left out; they make up all but 1.3% or so of the library.

SMILES | CIT2 TOR yeast | MEP2-GFP yeast | AGP1-GFP MLPCN | LAP4-GFP MLPCN | Efflux pump mplx | RPL19A TOR yeast
CC(=O)c1c(N2CCN(Cc3ccccc3)CC2)nc(=S)n(Cc2ccccc2)c1C | 110 | 78 | 108 | 88 | 0 | 109
O=C(OCC(=O)N1CCCC1)c1ccccc1C(=O)c1ccccc1 | 98 | 98 | 94 | 91 | 0 | 98
Cc1ccc(S(=O)(=O)NN2C(=O)/C(=C/c3ccc(F)cc3)SC2=S)cc1 | 101 | 110 | 100 | 92 | 0 | 100
COc1ccc(C(=O)NC2CC2)cc1OC1CCN(Cc2ccc(F)cc2F)CC1 | 102 | 101 | 102 | 97 | 0 | 105
CN1CCN(C(c2ccc(Cl)cc2)c2cc(Cl)c3cccnc3c2O)CC1 (configuration not stated) | 80 | 140 | 38 | 164* | 0 | 65
Cc1ccc2cc(CCl)c(Cl)nc2c1 | u | 791*[may fluoresce violet] | u | 109 | 0 | 36*[may fluoresce violet]
Cc1onc(-c2ccccc2Cl)c1C(=O)N1CCN(c2ccc(F)cc2)CC1 | 103 | 99 | 103 | 92 | 0 | 97
O=C(N/N=C/c1cccs1)c1ccccn1 | 100 | 97 | 97 | 96 | 0 | 94
Oc1ccccc1N=N/C(=N/Nc1ccccc1O)c1ccccc1 | 99 | 100 | 91 | 130 | 0 | 100
O=C(O)CSCC(=O)N1N=C2/C(=C/c3ccccc3)CCCC2C1c1ccccc1 (configuration not stated) | u | 263*[may fluoresce violet] | u | 58 | 0 | 36*[may fluoresce violet]
Cc1ccc(C(=O)NCCc2sc(C)nc2C)cc1 | u | 222*[may fluoresce violet] | u | 83 | 0 | 31*[may fluoresce violet]
CCCc1cc(NCC2CCCO2)n2c(nc3ccccc32)c1C#N (configuration not stated) | u | 537*[may fluoresce violet] | x | 125 | 0 | 30*[may fluoresce violet]
COc1cccc2sc(N(CCN(C)C)C(=O)/C=C/c3cccs3)nc12 | u | 193*[may fluoresce violet] | u | 91 | 0 | 52
Cc1ccc2c(c1)nnn2C1CCN(S(=O)(=O)c2ccc(C(=O)N3CC(C)CC(C)C3)cc2)CC1 (configuration not stated) | u | 317*[may fluoresce violet] | u | 78 | 0 | 30*[may fluoresce violet]
COc1cc(/C=C(\C#N)C(=O)NCCc2ccccc2)cc(OC)c1O | 100 | 104 | 97 | 98 | 0 | 98
COc1cc(/C=C2\Oc3cc(O)ccc3C2=O)ccc1O | 98 | 104 | 101 | 103 | 0 | 100
COc1ccc(CCC(=O)NC2CCCc3ccccc32)cc1OC (configuration not stated) | u | 236*[may fluoresce violet] | u | 71 | 0 | 28*[may fluoresce violet]
CC(=O)c1c(N2CCCC2)[nH]c(-c2ccccc2)nc1=S | 102 | 97 | 100 | 99 | 0 | 98
COc1cccc(N=Nc2ccc3cccnc3c2O)c1 | 146 | 112 | 105 | 166* | 0 | 99
CCc1cccc(CC)c1NC(=O)CN1CCN(S(=O)(=O)c2ccccc2)CC1 | 101 | 106 | 101 | 98 | 0 | 99
COc1cc(C(=O)NC2CC(C)(C)Cc3c2cnn3-c2ccccc2)cc(OC)c1OC (configuration not stated) | 97 | 94 | 97 | 89 | 0 | 98
N#CC1=C(N)OC2=C(CC/C2=C\c2ccccc2)C1c1ccccc1 (configuration not stated) | u | 188*[may fluoresce violet] | 19 | 107 | 0 | 95
O=C(OCn1ncc(Cl)c(Cl)c1=O)c1ccc(F)cc1 | 85 | 93 | 95 | 122 | 0 | 93
COc1ccc(Nc2cc(C(=O)NCCCN3CCN(C)CC3)c3ccccc3n2)cc1 | u | 244*[may fluoresce violet] | 21 | 96 | 0 | 47*[may fluoresce violet]
CSc1ccc(NC(=O)N2CCN(c3nc4ccccc4s3)CC2)cc1 | u | 212*[may fluoresce violet] | u | 94 | 0 | 60
CC(C)CN(C(=O)CN1C(=O)NC2(CCc3ccccc32)C1=O)C1CCS(=O)(=O)C1 (configuration not stated) | 88 | 95 | 89 | 91 | 0 | 92
CCCCc1ncc(CN2CCC(n3nccc3NC(=O)c3ccccc3Cl)CC2)[nH]1 | 94 | u | 87 | 83 | 0 | u

Screens from PubChem BioAssay.
